Compound activity from PubChem BioAssay.
In the library only some 0.84% were active in any assay of this set; here they are far more common.
SRC3 TRFRET art: flags TR-FRET format artefacts in PPARgamma SRC-3 recruitment agonist screen | actives 0.39% (n = 99,000) | TR-FRET artefact counter-screen, PPARgamma/SRC-3 format; active compounds read high | TR-FRET ratio at 8 µM | AID 1048
SRC2 TRFRET art: counter-screen for PPARgamma SRC-2 recruitment agonists: TR-FRET artefact | active compounds read high | actives 0.4% (n = 200,000) | TR-FRET ratio at 8 µM | AID 1049
PPARg SRC3 recr: agonists of human PPARgamma SRC-3 coactivator recruitment; P37231; biochemical PPARgamma/SRC-3 coactivator recruitment assay; activation, % at 8 µM; actives 0.26% (n = 200,000); AID 731; in the data active means activation above about 23%;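 further: 0% = DMSO and 100% = reference agonist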
SRC1 TRFRET art: flags TR-FRET format artefacts in PPARgamma SRC-1 recruitment agonist screen; AID 1051; actives 0.34% (n = 99,000); TR-FRET detection artefact counter-screen, emission ratio; active compounds read high; TR-FRET ratio at 8 µM; in the data active means TR-FRET ratio above about 2300
PPARg SRC-2 ag: promotes SRC-2 coactivator recruitment by human PPARgamma. P37231. PPARgamma LBD-SRC-2 recruitment, biochemical. activation, % at 8 µM. actives 0.34% (n = 200,000). AID 1032; in the data active means activation above about 22%;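 further: 0% = vehicle and 100% = reference agonist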
PPARg SRC1 recr: agonists of human PPARgamma SRC-1 coactivator recruitment; PPARgamma-SRC-1 coactivator recruitment biochemical assay; actives 0.41% (n = 200,000); P37231; activation, % at 8 µM; in the data active means activation above about 19%;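 further: 0% = DMSO and 100% = reference agonist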
PPARg SRC2 ag: confirmation of agonists of SRC-2 recruitment by human PPARgamma | shares compounds with PPARg SRC3 recr | biochemical SRC-2 recruitment by PPARgamma | activation, % at 8 µM | actives 52% (n = 790); in the data active means activation above about 22%;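 further: 0% = vehicle alone and 100% = reference agonist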
PPARg SRC1 ag: human PPARgamma SRC-1 recruitment agonism, confirmation; PPARgamma–SRC-1 coactivator recruitment biochemical assay; activation, % at 8 µM; AID 1300; shares compounds with PPARg SRC3 recr; actives 43% (n = 790); in the data active means activation above about 20%;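 further: 0% = vehicle wells and 100% = reference agonist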
PPARg SRC3 conf: human PPARgamma SRC-3 recruitment agonism, confirmation; shares compounds with PPARg SRC3 recr; biochemical PPARgamma-SRC-3 coactivator recruitment, agonist mode; activation, % at 8 µM; actives 29% (n = 790); AID 1301; in the data active means activation above about 24%;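 further: 0% = vehicle wells and 100% = reference agonist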
Numbers without * were called inactive. Unless noted, no stated cut-off is given here; in the data, active means TR-FRET ratio above about 2000; inactive means the rest.

Results for Nc1ccccc1NC1CCCCC1 ?
SRC3 TRFRET art: 1499; SRC2 TRFRET art: 1541; PPARg SRC3 recr: 2; SRC1 TRFRET art: 1550; PPARg SRC-2 ag: -6; PPARg SRC1 recr: 6

How did CCOC(=O)N1CCN(S(=O)(=O)c2ccc(C)c([N+](=O)[O-])c2)CC1 do in these assays?
SRC3 TRFRET art: 1725; SRC2 TRFRET art: 1792; PPARg SRC3 recr: 2; SRC1 TRFRET art: 1886; PPARg SRC-2 ag: -2; PPARg SRC1 recr: 7

Results for CS(=O)(=O)c1nc(-c2ccc(Br)cc2)cc(-c2ccccc2)c1C#N ?
SRC2 TRFRET art: 2843*; PPARg SRC3 recr: 111*; PPARg SRC-2 ag: 7; PPARg SRC1 recr: 53*; PPARg SRC2 ag: 66*; PPARg SRC1 ag: 49*; PPARg SRC3 conf: 39*

What do the screens show for `Cc1cccc(N/C=C(\[N+](=O)[O-])S(=O)(=O)c2ccccc2)c1C`?
SRC3 TRFRET art: 1524; SRC2 TRFRET art: 1655; PPARg SRC3 recr: 0; SRC1 TRFRET art: 1989; PPARg SRC-2 ag: 4; PPARg SRC1 recr: -5

Results for COC(=O)c1ccc(CSc2ncnc3c2oc2ccccc23)o1 ?
SRC2 TRFRET art: 1972*; PPARg SRC3 recr: 50*; PPARg SRC-2 ag: 29*; PPARg SRC1 recr: 56*; PPARg SRC2 ag: 44*; PPARg SRC1 ag: 29*; PPARg SRC3 conf: 31*

Results for CSCCNC(=O)c1cccc(Cl)c1 ?
SRC3 TRFRET art: 1317; SRC2 TRFRET art: 1579; PPARg SRC3 recr: -4; SRC1 TRFRET art: 1660; PPARg SRC-2 ag: -3; PPARg SRC1 recr: -6

Results for O=C(Sc1nnc(-c2ccccc2)o1)N1c2ccccc2Sc2ccccc21 ?
SRC2 TRFRET art: 1691; PPARg SRC3 recr: 25; PPARg SRC-2 ag: 31*; PPARg SRC1 recr: 16; PPARg SRC2 ag: 48*; PPARg SRC1 ag: 34*; PPARg SRC3 conf: 33*

How did CCN(CC)c1ccc(NC(=O)CSc2nnc(N)s2)cc1C do in these assays?
SRC2 TRFRET art: 1642; PPARg SRC3 recr: 15; PPARg SRC-2 ag: 2; PPARg SRC1 recr: 20*; PPARg SRC2 ag: -2; PPARg SRC1 ag: -3; PPARg SRC3 conf: 0

How did CCn1c(COc2cc(C)ccc2C(C)C)nnc1SCC(=O)Nc1nccs1 do in these assays?
SRC3 TRFRET art: 1415; SRC2 TRFRET art: 1561; PPARg SRC3 recr: -2; SRC1 TRFRET art: 1520; PPARg SRC-2 ag: 5; PPARg SRC1 recr: -15

Results for O=C(CCSc1nnc2ccc3ccccc3n12)Nc1ccc(F)cc1 ?
SRC2 TRFRET art: 1920; PPARg SRC3 recr: 33*; PPARg SRC-2 ag: 17; PPARg SRC1 recr: 10; PPARg SRC2 ag: 29*; PPARg SRC1 ag: 24*; PPARg SRC3 conf: 19

How did CCOC(=O)N1CCN(C(=O)c2cn(CC)c3ccc(S(=O)(=O)N4CCC(C)CC4)cc3c2=O)CC1 do in these assays?
SRC3 TRFRET art: 1805; SRC2 TRFRET art: 1658; PPARg SRC3 recr: 3; SRC1 TRFRET art: 1704; PPARg SRC-2 ag: 1; PPARg SRC1 recr: 5

What do the screens show for `O=C(N/N=C/c1ccccn1)c1ccc(Br)cc1`?
SRC3 TRFRET art: 1659; SRC2 TRFRET art: 1615; PPARg SRC3 recr: 0; SRC1 TRFRET art: 1845; PPARg SRC-2 ag: 0; PPARg SRC1 recr: 10

Results for N#Cc1ccccc1CSc1nc2ncc(Br)cc2[nH]1 ?
SRC3 TRFRET art: 1759; SRC2 TRFRET art: 1754; PPARg SRC3 recr: 3; SRC1 TRFRET art: 1936; PPARg SRC-2 ag: 16; PPARg SRC1 recr: 4

What do the screens show for `O=C(NC1CCCC1)C(c1ccncc1)N(C(=O)c1csnn1)C1CCCC1` (stereo not drawn)?
SRC3 TRFRET art: 1496; SRC2 TRFRET art: 1511; PPARg SRC3 recr: 6; SRC1 TRFRET art: 1618; PPARg SRC-2 ag: 7; PPARg SRC1 recr: 6

How did Cc1ccccc1-c1ccc(C=Nc2c(C)n(C)n(-c3ccccc3)c2=O)o1 do in these assays?
SRC2 TRFRET art: 2051*; PPARg SRC3 recr: 20; PPARg SRC-2 ag: 35*; PPARg SRC1 recr: 24*; PPARg SRC2 ag: 24*; PPARg SRC1 ag: 19; PPARg SRC3 conf: 17

Results for CSc1cnn(Cc2ccccc2)c(=O)c1SCc1ccccc1 ?
SRC3 TRFRET art: 1803; SRC2 TRFRET art: 1771; PPARg SRC3 recr: 24*; SRC1 TRFRET art: 2367*; PPARg SRC-2 ag: 30*; PPARg SRC1 recr: 17; PPARg SRC2 ag: 85*; PPARg SRC1 ag: 61*; PPARg SRC3 conf: 57*

Results for CCn1c2c(c3cc(Br)ccc31)CCC/C2=N\O ?
SRC2 TRFRET art: 2351*; PPARg SRC3 recr: 61*; PPARg SRC-2 ag: 39*; PPARg SRC1 recr: 34*; PPARg SRC2 ag: 45*; PPARg SRC1 ag: 30*; PPARg SRC3 conf: 29*

What do the screens show for `Oc1cc2ccccc2cc1-c1n[nH]c(=S)n1Cc1ccco1`?
SRC3 TRFRET art: 1823; SRC2 TRFRET art: 1822; PPARg SRC3 recr: 16; SRC1 TRFRET art: 2134; PPARg SRC-2 ag: 5; PPARg SRC1 recr: 22*; PPARg SRC2 ag: 8; PPARg SRC1 ag: 12; PPARg SRC3 conf: 10

How did Cc1ccc(N2CSC3=C(C#N)C(c4cccs4)CC(=O)N3C2)cc1 (stereo not drawn) do in these assays?
SRC2 TRFRET art: 2106*; PPARg SRC3 recr: 19; PPARg SRC-2 ag: 29*; PPARg SRC1 recr: 13; PPARg SRC2 ag: 4; PPARg SRC1 ag: 0; PPARg SRC3 conf: 2

What do the screens show for `Cn1c(=O)cc(SCC(=O)NCc2cccnc2)c2ccccc21`?
SRC2 TRFRET art: 1858; PPARg SRC3 recr: 38*; PPARg SRC-2 ag: 22*; PPARg SRC1 recr: 28*; PPARg SRC2 ag: 24*; PPARg SRC1 ag: 18; PPARg SRC3 conf: 17

How did Cc1ccc(CS(=O)(=O)c2ccc(C(=O)N3CCN(c4ccccn4)CC3)cc2[N+](=O)[O-])cc1 do in these assays?
SRC3 TRFRET art: 1363; SRC2 TRFRET art: 1479; PPARg SRC3 recr: 1; SRC1 TRFRET art: 1609; PPARg SRC-2 ag: -2; PPARg SRC1 recr: 1

How did COCCNS(=O)(=O)c1ccc(C)c(C)c1C do in these assays?
SRC3 TRFRET art: 1412; SRC2 TRFRET art: 1531; PPARg SRC3 recr: 4; SRC1 TRFRET art: 1950; PPARg SRC-2 ag: -1; PPARg SRC1 recr: 0

Results for CCOC(=O)c1c(NC(=O)CN2C(=O)CN(C)C2=O)sc(C)c1C ?
SRC3 TRFRET art: 1400; SRC2 TRFRET art: 1581; PPARg SRC3 recr: 2; SRC1 TRFRET art: 1820; PPARg SRC-2 ag: 4; PPARg SRC1 recr: 14

How did CC1(C(=O)OCC(=O)Nc2ccc3ccccc3c2)CC1(Cl)Cl (stereo not drawn) do in these assays?
SRC3 TRFRET art: 1632; SRC2 TRFRET art: 1697; PPARg SRC3 recr: 3; SRC1 TRFRET art: 1729; PPARg SRC-2 ag: 5; PPARg SRC1 recr: 1
